Source: PubChem BioAssay (Tox21)
Results filed as inconclusive are left out. Calls of active or inactive are those of the source. The call rests on the fitted dose curve.

test: p53 small molecule agonists, cell-based qHTS assay with human liver microsomes (AID 1963577); details: HCT-116 p53RE-bla with human liver microsomes, ratio, 16 h; series mostly up to 66 µM; activation: at the top concentration;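 further: p53 response element beta-lactamase reporter cells with liver microsomes plus NADPH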
Source text: National Center for Advancing Translational Sciences [NCATS]
Division of Preclinical Innovation [DPI]
U.S. Environmental Protection Agency [EPA]
National Institutes of Environmental Health Sciences [NIEHS]
National Toxicology Program [NTP]
U.S. Food and Drug Administration [FDA]
p53, a tumor suppressor protein, is activated following cellular insult, including DNA damage and other cellular stresses. The activation of p53 regulates cell fate by inducing DNA repair, cell cycle arrest, apoptosis, or cellular senescence. The activation of p53, therefore, is a good indicator of DNA damage and other cellular stresses. […] The activation of the reporter gene under culture conditions can be detected by fluorescence intensity.
Tox21 Assay Protocol Summary:
The p53RE-bla cells were dispensed at 4,000cells/3ul/well in 1536-well black-clear bottom plates. After the assay plates were incubated at 37 C, 5% CO2 incubator for 5 hours, 23 nL of compounds dissolved in DMSO, positive controls or DMSO only was transferred to the assay plate. Following compound addition, 3 uL of human liver microsomes (XenoTech, Kansas City, KS) at final concentration of 0.5 mg/mL and 1uL of Beta-Nicotinamide adenine dinucleotide 2-phosphate (NADPH) at final concentration of 0.5 mg/mL were transferred to the assay plate. The plates were incubated at 37 C for 16 hours. 1 uL of LiveBLAzer detection mixture was added to each well and the plates were incubated at room temperature in the dark for 2 h.
On the % scale 0 is the no-effect control and ±100 the full control effect.

Row | Compound | activation
1 | CCCCCCC(CCCCCCCCCCC(=O)OCC(COC(C)=O)OC(C)=O)OC(C)=O (stereo not given) | 1.54% [at 30.3 µM] (inactive)
2 | O=C(CCN1CCN2CCCC2C1)N1c2ccccc2Sc2ccc(Cl)cc21 (stereo not given) | -1.04% [at 13.5 µM] (inactive)
3 | Oc1ccc(Nc2ccccc2)cc1 | -1.22% (inactive)
4 | CCOc1ccccc1O[C@H](c1ccccc1)[C@H]1CNCCO1 | -2.25% [at 30.3 µM] (inactive)
5 | OCC(CO)(CO)COCC(CO)(CO)CO | -4.67% (inactive)
6 | COc1ccc(C(=O)Nc2ccccc2)cc1[N+](=O)[O-] | -6.49% (inactive)
7 | c1cc(N(CC2CO2)CC2CO2)ccc1Cc1ccc(N(CC2CO2)CC2CO2)cc1 (stereo not given) | -5.42% (inactive)
8 | O=Cc1ccc(F)c(Br)c1 | 2.32% (inactive)
9 | CCCCCCCCCCc1ccccc1 | -1.3% (inactive)
10 | O=C(O)Cc1ccc(-c2ccccc2)cc1 | 1.36% [at 30.3 µM] (inactive)
11 | O=C(CN1CCN(Cc2ccc3c(c2)OCO3)CC1)N1c2ccccc2Sc2ccccc21 | 4.3% [at 30.3 µM] (inactive)
12 | C[N+]1(CC2COC(c3ccccc3)(c3ccccc3)O2)CCCCC1 (stereo not given) | 0.35% [at 13.5 µM] (inactive)
13 | CC(C)OCC1CO1 (stereo not given) | -4.89% (inactive)
14 | CC1(C)CC(O)CC(C)(C)N1 | -1.61% (inactive)
15 | C#CC(C)N(C)C(=O)Nc1ccc(Cl)cc1 (stereo not given) | 3.24% (inactive)
16 | CO[C@@]1(NC(=O)CSCC#N)C(=O)N2C(C(=O)O)=C(CSc3nnnn3C)CS[C@@H]21 | 0.652% [at 30.3 µM] (inactive)
17 | O=C(O)c1cccc(Cl)n1 | -9.92% (inactive)
18 | C[C@@H]1C[C@H]2[C@@H]3CCC4=CC(=O)C=C[C@]4(C)[C@@]3(F)[C@@H](O)C[C@]2(C)[C@H]1C(=O)CO | 0.737% [at 30.3 µM] (inactive)
19 | O=S(=O)(O)c1ccc(N=Nc2c(O)ccc3ccccc23)cc1 | -0.473% (inactive)
20 | CC1(C)CC(OC(=O)CCCCCCCCC(=O)OC2CC(C)(C)NC(C)(C)C2)CC(C)(C)N1 | 1.98% [at 13.5 µM] (inactive)

Row | Compound | activation
21 | O=C(c1ccccc1)c1ccc(Cl)cc1 | 8.02% (inactive)
22 | COCCO | -0.475% (inactive)
23 | CCN1CCN(c2cc(-c3ccc(F)cc3)c3c(n2)CCCCCC3)CC1 | -0.562% [at 13.5 µM] (inactive)
24 | CCN(CC)C(C)CN1c2ccccc2Sc2ccccc21 (stereo not given) | 3.63% [at 30.3 µM] (inactive)
25 | CCCC(=O)C(=O)O | -0.254% (inactive)
26 | NC1[C@H]2CN(c3nc4c(cc3F)c(=O)c(C(=O)O)cn4-c3ccc(F)cc3F)C[C@@H]12 (stereo not given in full) | 1.93% [at 30.3 µM] (inactive)
27 | CCN1CCCC1CNC(=O)c1cc(S(N)(=O)=O)ccc1OC (stereo not given) | 2.65% (inactive)
28 | C1CCN(CN2CCCCC2)CC1 | 3.47% (inactive)
29 | CC(CN(C)C)C(C)(O)Cc1ccc(Cl)cc1 (stereo not given) | 1.13% [at 30.3 µM] (inactive)
30 | Nc1cccc(S(=O)(=O)O)c1 | 0.279% (inactive)
31 | CCN(CC)C(=O)/C(C#N)=C/c1cc(O)c(O)c([N+](=O)[O-])c1 | -1.09% [at 30.3 µM] (inactive)
32 | COC(=O)c1c(C)cc(O)c(C)c1O | -5.88% (inactive)
33 | CN=C(NC#N)Nc1ccc(C2=NNC(=O)CC2C)cc1 (stereo not given) | 1.08% [at 30.3 µM] (inactive)
34 | CCCCCC(=O)OCCc1ccccc1 | 2.1% (inactive)
35 | CCCCC(=O)OCC(=O)[C@H]1[C@H](C)C[C@H]2[C@@H]3C[C@H](F)C4=CC(=O)C=C[C@]4(C)[C@@]3(F)[C@@H](O)C[C@@]21C | -1.11% [at 30.3 µM] (inactive)
36 | Cc1cccc(N(C)C(=S)Oc2ccc3c(c2)CCC3)c1 | 0.0134% [at 30.3 µM] (inactive)
37 | CC(C)CCCCCCOC(=O)c1ccc(C(=O)OCCCCCCC(C)C)c(C(=O)OCCCCCCC(C)C)c1 | 0.726% (inactive)
38 | N#CCc1ccccc1[N+](=O)[O-] | 1.31% (inactive)
39 | CC[C@H]1OC(=O)[C@H](C)[C@@H](O[C@H]2C[C@@](C)(OC)[C@@H](O)[C@H](C)O2)[C@H](C)[C@@H](O[C@@H]2O[C@H](C)C[C@H](N(C)C)[C@H]2O)[C@](C)(O)C[C@@H](C)C(=O)[C@H](C)[C@@H](O)[C@]1(C)O | -0.961% [at 30.3 µM] (inactive)
40 | O=[N+]([O-])c1cc(Cl)c(Cl)c(Cl)c1Cl | 1.74% (inactive)
